Assay [1] addresses Peroxisome proliferator-activated receptor delta (Homo sapiens) (UniProt Q03181). The assay is described as follows: qHTS assay to identify small molecule agonists of the peroxisome proliferator-activated receptor delta (PPARd) signaling pathway (AID 743212; calls by dose curve). The gist of the method: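 HEK293H UAS-bla reporter cells, human PPARd system; compounds delivered in DMSO after 5 h plating, then at 37 C. Beta-lactamase FRET read, 2 h RT substrate step.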
(In general: In qHTS, concentration-response curves come from the screen itself.)

Assay [2] can be described thus: qHTS assay to identify small molecule antagonists of the peroxisome proliferator-activated receptor delta (PPARd) signaling pathway - cell viability counter screen (AID 743213). Further: nearly all actives have a fitted effect of over 50% in size. Further: potency means the concentration at half of the fitted maximal effect. The procedure, abridged:
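Cytotoxicity counter screen: CellTiter-Glo luminescence read 30 min after addition, in the same wells as the reporter assay. There, PPARd UAS-bla HEK293H cells (3000/well) were treated 17 h at 37 C with compound and 300 nM L165041.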

The target in assay [3] is Peroxisome proliferator-activated receptor delta (Homo sapiens) (UniProt Q03181). Nature of the assay: qHTS assay to identify small molecule antagonists of the peroxisome proliferator-activated receptor delta (PPARd) signaling pathway (AID 743215; active means well fitted inhibition curve with a large enough effect in the signal ratio in the repeat runs, not every such curve was filed as active; the % refers to the signal ratio;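 further: cells stimulated with agonist L165041 at 300 nM final during compound exposure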; further: potency means the concentration at half of the fitted maximal effect). The gist of the method:
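Antagonist-mode beta-lactamase reporter screen: HEK293H cells with UAS-bla under PPARd control, stimulated by 300 nM L165041 (final) alongside test compound for 17 h at 37 C, then FRET fluorescence after 2 h substrate incubation.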

The target in assay [4] is Vitamin D3 receptor (Homo sapiens) (UniProt P11473). The assay is described as follows: qHTS assay to identify small molecule antagonists of the vitamin D receptor (VDR) signaling pathway (AID 743223; active means well fitted inhibition curve with a large enough effect in the signal ratio in the repeat runs, not every such curve was filed as active; the % refers to the signal ratio). The gist of the method:
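Beta-lactamase reporter read-out: FRET substrate fluorescence after 2 h at room temperature, following 16 h exposure of VDR-bla cells to test compound plus 3 nM (final) 1alpha,25-dihydroxyvitamin D3 agonist at 37C.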

Assay [5] deals with Bile acid receptor (Homo sapiens) (UniProt Q96RI1). The assay is described as follows: qHTS assay to identify small molecule antagonists of the farnesoid-X-receptor (FXR) signaling pathway (AID 743217; active means well fitted inhibition curve with a large enough effect in the signal ratio in the repeat runs, not every such curve was filed as active; the % refers to the signal ratio; further: potency means the concentration at half of the fitted maximal effect). The gist of the method:
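Beta-lactamase reporter under UAS control in HEK 293T cells; compound exposure 16 h at 37 °C in the presence of chenodeoxycholic acid (50 uM final); signal from B/G FRET substrate after 2 h at room temperature.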

A short description of assay [6]: qHTS assay to identify small molecule agonists of the farnesoid-X-receptor (FXR) signaling pathway - cell viability counter screen (AID 743218). Further: nearly all actives have a fitted effect of over 45% in size. Further: potency means the concentration at half of the fitted maximal effect. The procedure, abridged:
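In GeneBLAzer FXR-UAS-bla HEK 293T cells, compounds act for 16 h at 37 C. Cell viability is then scored in the reporter wells by CellTiter-Glo, 30 min at RT, luminescence.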

The target of assay [7] is Bile acid receptor (Homo sapiens) (UniProt Q96RI1). Nature of the assay: qHTS assay to identify small molecule agonists of the farnesoid-X-receptor (FXR) signaling pathway (AID 743220; active means well fitted activation curve with a large enough effect in the signal ratio in the repeat runs, not every such curve was filed as active; the % refers to the signal ratio; further: potency means the concentration at half of the fitted maximal effect). The procedure, abridged: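 Beta-lactamase reporter under UAS control in GeneBLAzer FXR HEK 293T cells (5000/well) measured with LiveBLAzer FRET substrate after 2 h at room temperature. Compound exposure lasted 16 h at 37C.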

The nature of assay [8]: qHTS assay to identify small molecule antagonists of the farnesoid-X-receptor (FXR) signaling pathway - cell viability counter screen (AID 743221; active means well fitted cell-killing curve with a large enough effect in the repeat runs, not every such curve was filed as active; further: nearly all actives have a fitted effect of over 50% in size; further: potency means the concentration at half of the fitted maximal effect). The gist of the method:
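HEK 293T FXR-bla cells, 5 h pre-incubation; compound + CDCA 50 uM final, 16 h, 37 C; beta-lactamase FRET read first, then CellTiter-Glo luminescence, 30 min RT.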

For assay [9], the target named is Vitamin D3 receptor (Homo sapiens) (UniProt P11473). The assay is described as follows: qHTS assay to identify small molecule agonists of the vitamin D receptor (VDR) signaling pathway (AID 743222; calls by dose curve). The procedure, abridged: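 Agonist activity measured in VDR-bla reporter cells. Exposure 16 h, 37C, 5% CO2; detection by B/G FRET substrate, 2 h RT.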

This passage reports Potency results from PubChem BioAssay (Tox21).

Inconclusive results are not listed. Unmarked numbers belong to inactive results. Active and inactive are the calls of the source. Unless noted, the call rests on the fitted dose curve; in most records, active means well fitted curve in the direction sought with a large enough effect in the repeat runs; inconclusive means weak or mixed curves; inactive means no such curve, though single readings can be large; an effect the other way counts as inactive or inconclusive.

Vitamin D3 receptor (Homo sapiens), sequence (P11473 whole entry, looked up): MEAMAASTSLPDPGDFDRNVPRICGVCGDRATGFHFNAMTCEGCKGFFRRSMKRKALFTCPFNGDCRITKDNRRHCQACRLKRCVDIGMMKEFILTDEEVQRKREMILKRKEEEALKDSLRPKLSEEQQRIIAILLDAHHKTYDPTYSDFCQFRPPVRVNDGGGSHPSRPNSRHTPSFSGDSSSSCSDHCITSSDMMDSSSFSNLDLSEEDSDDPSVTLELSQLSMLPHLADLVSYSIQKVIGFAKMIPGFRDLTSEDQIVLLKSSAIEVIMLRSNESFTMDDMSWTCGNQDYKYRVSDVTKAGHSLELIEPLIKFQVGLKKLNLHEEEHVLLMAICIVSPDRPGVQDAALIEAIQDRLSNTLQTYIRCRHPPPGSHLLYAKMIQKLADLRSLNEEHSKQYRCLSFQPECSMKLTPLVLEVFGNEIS
Bile acid receptor (Homo sapiens), sequence (Q96RI1 whole entry, looked up): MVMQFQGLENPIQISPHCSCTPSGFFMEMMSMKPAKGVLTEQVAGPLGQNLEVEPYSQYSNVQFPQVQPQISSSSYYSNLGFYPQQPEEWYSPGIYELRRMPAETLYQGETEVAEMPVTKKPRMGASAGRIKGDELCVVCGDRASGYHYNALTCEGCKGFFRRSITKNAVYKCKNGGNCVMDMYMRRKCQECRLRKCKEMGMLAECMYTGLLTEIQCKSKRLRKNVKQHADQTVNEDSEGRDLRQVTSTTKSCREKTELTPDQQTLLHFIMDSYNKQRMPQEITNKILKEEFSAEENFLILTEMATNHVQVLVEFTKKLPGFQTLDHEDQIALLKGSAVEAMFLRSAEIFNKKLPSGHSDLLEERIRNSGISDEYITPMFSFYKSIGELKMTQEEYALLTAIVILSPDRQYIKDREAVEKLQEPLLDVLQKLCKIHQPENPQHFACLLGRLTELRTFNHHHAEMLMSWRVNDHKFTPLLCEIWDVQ
Peroxisome proliferator-activated receptor delta (Homo sapiens), sequence (Q03181 whole entry, looked up): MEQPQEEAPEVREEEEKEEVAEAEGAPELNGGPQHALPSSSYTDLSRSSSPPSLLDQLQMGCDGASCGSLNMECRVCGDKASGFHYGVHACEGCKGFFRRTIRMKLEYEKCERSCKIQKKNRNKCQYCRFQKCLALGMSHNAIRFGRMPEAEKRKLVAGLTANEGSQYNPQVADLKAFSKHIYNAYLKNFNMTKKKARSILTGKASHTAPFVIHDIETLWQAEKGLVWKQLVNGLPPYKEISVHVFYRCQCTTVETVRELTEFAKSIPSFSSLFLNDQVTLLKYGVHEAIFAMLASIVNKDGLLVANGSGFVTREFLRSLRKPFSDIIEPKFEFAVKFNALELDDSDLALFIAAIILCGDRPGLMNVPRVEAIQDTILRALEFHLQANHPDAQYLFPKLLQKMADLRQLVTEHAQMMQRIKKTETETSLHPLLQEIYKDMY

For `CC1(C)CCC[C@]2(C)[C@H]3CCO[C@]3(C)CC[C@@H]12`, the Potency result in [1], in [2], in assay [3] and in assay [4] was “inactive” each time.

For the compound `COC(=O)c1ccccc1OC`, the Potency result in [2], in assay [3], in assay [5], in [6], in assay [7] and in assay [8] was “inactive” throughout.

`O=S(=O)(O)c1ccc(N=Nc2c(O)ccc3ccccc23)cc1`: the Potency entry in assay [1], in assay [3], in assay [9] and in assay [4] was “inactive” throughout. In addition, the Potency in assay [6] and in [8] was 38.9 µM (active) throughout.

Take `C#C[C@]1(O)CC[C@H]2[C@@H]3[C@H](C)CC4=C(CCC(=O)C4)[C@H]3CC[C@@]21C`: the Potency result in assay [1], in assay [2], in assay [6], in assay [8] and in assay [4] was “inactive” each time.

For `Cc1cccc(C(=O)O)c1O`, the Potency entry in assay [1], in assay [2], in assay [3], in [5], in assay [6] and in assay [7] was “inactive” in each case. Also, the Potency entry in [8] and in assay [4] was “inactive” in each case.

For `Cc1cc(-c2ccc(N=Nc3cc(S(=O)(=O)O)c4ccccc4c3N)c(C)c2)ccc1N=Nc1cc(S(=O)(=O)O)c2ccccc2c1N`, the Potency result in assay [1], in assay [6] and in assay [8] was “inactive” throughout.

In the case of `OC12N=C(c3ccccc3)SC1Cc1cc(Cl)ccc12` (stereo not given), the Potency result in assay [1], in assay [2], in [3], in [5], in assay [7] and in [8] was “inactive” in each case. Moreover, the Potency result in [4] was “inactive”.

As to `CC(C)Cn1cnc2c(N)nc3ccccc3c21`, the Potency entry in assay [1], in assay [2], in assay [3], in assay [5], in assay [6] and in assay [7] was “inactive” in each case. Also, the Potency result in assay [8], in assay [9] and in [4] was “inactive” throughout.

Regarding `CCN(CC)c1ccc2c(-c3ccc(S(=O)(=O)O)cc3S(=O)(=O)[O-])c3ccc(=[N+](CC)CC)cc-3oc2c1`, the Potency entry in assay [1], in assay [3], in [5], in assay [6], in [7] and in [9] was “inactive” each time. For the same compound, in assay [4], the Potency result was “inactive”.

Turning to `CNC(=O)c1ccccc1Sc1ccc2c(/C=C/c3ccccn3)n[nH]c2c1`, the Potency in assay [2] was 18.8 µM (active).

Regarding `Cc1c(C)c([N+](=O)[O-])c(C(C)(C)C)c([N+](=O)[O-])c1C`, the Potency result in assay [1], in assay [2], in assay [3], in assay [6] and in assay [8] was “inactive” throughout.

As for `C=CC(=O)Nc1cc2c(Nc3ccc(F)c(Cl)c3)ncnc2cc1OCCCN1CCOCC1`, the Potency result in [1], in [2], in assay [3], in assay [7], in assay [8] and in assay [4] was “inactive” each time.

On to `CC(C)=CCNc1ncnc2c1ncn2[C@@H]1O[C@H](CO)[C@@H](O)[C@H]1O`, for which the Potency entry in assay [1], in assay [3], in assay [7] and in [4] was “inactive” each time.

On to `O=C(O)c1cc(O)c2ccccc2c1O`, for which the Potency result in assay [1] and in [5] was “inactive” in each case.

As to `CC(C)(C)C1CCC(=O)CC1`, the Potency entry in assay [1], in assay [5], in [6], in assay [9] and in [4] was “inactive” throughout.

With `O=C(Oc1ccccc1)Oc1ccccc1`, the Potency result in assay [1], in assay [3], in assay [5], in [7], in assay [8] and in assay [9] was “inactive” throughout. For the same compound, the Potency result in assay [4] is “inactive”.

Take `c1ccsc1`: the Potency result in assay [1], in assay [2], in [3], in [6], in assay [9] and in assay [4] was “inactive” each time.

As for `Sc1nc2ccccc2s1`, the Potency entry in assay [1], in assay [5], in assay [8], in assay [9] and in assay [4] was “inactive” in each case. Besides, the Potency in assay [3] is 38.9 µM (active).

As to `CC(C)=CCC1=C(O)c2ccccc2C(=O)C1=O`, the Potency entry in assay [1], in assay [9] and in assay [4] was “inactive” each time.

For `C#C[C@]1(OC(C)=O)CC[C@H]2[C@@H]3CCC4=C/C(=N/O)CC[C@@H]4[C@H]3CC[C@@]21CC`, the Potency entry in assay [1], in assay [2], in assay [3] and in [7] was “inactive” throughout.

For `CC1(C)CC(O)CC(C)(C)N1`, the Potency entry in assay [1], in assay [2], in assay [3], in assay [6] and in assay [8] was “inactive” each time.

`Cc1c2ccccc2c(C)c2c1ccc1ccccc12`: the Potency was 21.9 µM (active) in assay [2], 21.9 µM (active) in assay [6], 48.5 µM (active) in assay [7] and 43.6 µM (active) in [8].

As to `Fc1ccc(C(c2ccc(F)cc2)N2CCNCC2)cc1`, the Potency is 15 µM (active) in assay [2], 29.8 µM (active) in assay [5], 11.9 µM (active) in assay [6] and 26.6 µM (active) in assay [8]. The Potency result in [7] was “inactive”.

With `O=C1CCCCCCCCCCCCCCCO1`, the Potency result in assay [2], in assay [3], in assay [5], in assay [7] and in assay [8] was “inactive” throughout.

As for `CN1CCCCC1CCN1c2ccccc2Sc2ccc(S(C)=O)cc21` (stereo not given), the Potency entry in [3] and in assay [8] was “inactive” each time.

In the case of `CN(C)CCN1CCN(c2cccc(Cl)c2)C1=O`, the Potency result in assay [2], in assay [3], in assay [6], in assay [8] and in [4] was “inactive” each time.
